The structures appear in SMILES notation. Results filed as inconclusive are left out. Unmarked numbers belong to inactive results. Calls of active or inactive are those of the source. The call rests on the fitted dose curve; in most records, active means well fitted curve in the direction sought with a large enough effect; inconclusive means small, poorly fitted or top-dose-only effect, or another doubt; inactive means no such curve, though single readings can be large; an effect the other way counts as inactive or inconclusive. Where a SMILES comes first, the peptide text is derived from it. The star is where a group is joined. PhAc = O=C(Cc1ccccc1)*

One experiment concerns HACAT. The experiment in a line: qHTS assay to identify novel small-molecules to repurpose for Merkel cell carcinoma treatment (AID 1296009). Further: nearly all actives have a fitted effect of over 60% in size. The following applies: MCC and control cell lines, CellTiter-Glo viability, 72 h; at 44.8 µM (top of the series) unless noted. The procedure, abridged:
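Viability readout: ATP luminescence (CellTiter-Glo) after 72 hr drug exposure at 37 degree celsius. Dose-response format was 8 points for NPC and 11 points for MIPE; data normalized to in-plate controls.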
(In general: Quantitative high-throughput screening tests each substance at several concentrations.)
For the compound `O=C(CC1CC(c2ccc(F)cc2F)=NO1)N1CCOCC1` (stereo not given), the compound was called inactive. Take `COC(=O)C1=CO[C@@H](O[C@@H]2O[C@H](CO)[C@@H](O)[C@H](O)[C@H]2O)[C@@H]2[C@@H](C(=O)O)CC[C@H]12`: the outcome is “inactive [at 17.4 µM]”. `C[C@@H]1O[C@@H](OC2C(CO)OC(OCC3OC(OC(=O)[C@]45CCC(C)(C)CC4C4=CCC6[C@@]7(C)CC[C@@H](O)[C@](C)(C(=O)O)C7CC[C@@]6(C)[C@]4(C)CC5)C(O)C(O)C3O)C(O)C2O)[C@H](O)[C@H](O)[C@H]1O` (stereo not given in full): the outcome is “inactive [at 9.27 µM]”. Same read-out and setting: next, `OC[C@H]1O[C@@H](OC[C@H]2O[C@@H](OCc3ccccc3)[C@H](O)[C@@H](O)[C@@H]2O)[C@H](O)[C@@H](O)[C@@H]1O`: “inactive [at 17.4 µM]”; `COC1OC(O)C2(CCC3(O2)C(C)CC2OC(=O)C4(C)CCCC3(C)C24)C1O` (stereo not given): “inactive”; `C=C1C(OC(C)=O)C(=O)C2C(C)(C)C(O)CCC2(C)C1CC(OC(C)=O)/C(C)=C/COC(C)=O` (stereo not given): “inactive [at 17.4 µM]”.

With `C/C(=C\CO)CC/C=C(\C)C(=O)O[C@@H]1O[C@H](CO)[C@@H](O)[C@H](O)[C@H]1O`, the outcome was inactive.

Regarding `CC(=O)c1c(C)cccc1O[C@@H]1O[C@H](CO)[C@@H](O)[C@H](O)[C@H]1O`, the call was inactive.

As to `CC(=O)O[C@@H]1C=C2[C@H](CC[C@@]3(C)[C@@]2(O)CC[C@H]2Cc4c([nH]c5ccccc45)[C@@]23C)O[C@@H]1C(C)(C)O`, the outcome was “inactive [at 17.4 µM]”. Turning to `C=CC1(C)CC=C2C(CCC3C(C)(C(=O)O)CCCC23C)C1` (stereo not given), the compound was classed as inactive. As for `CC(C)c1ccc2c(c1)C(=O)CC1C(C)(C(=O)O)CCCC21C` (stereo not given), the compound was classed as inactive. Still for that read-out and setting: to `CC(C)CC(=O)O[C@@H]1O[C@H](CO)[C@@H](O[C@H]2O[C@H](C)[C@@H](N[C@H]3C=C(CO)[C@@H](O[C@H]4O[C@H](CO)[C@@H](O[C@H]5O[C@H](CO)[C@@H](O[C@H]6O[C@H](CO)[C@@H](O)[C@H](O)[C@H]6O)[C@H](O)[C@H]5O)[C@H](O)[C@H]4O)[C@H](O)[C@H]3O)[C@H](O)[C@H]2O)[C@H](O)[C@H]1O` belongs “inactive [at 9.27 µM]”.

The subject of a further experiment is C33A. The experiment in a line: Primary qHTS to identify gynecologic anti-cancer compounds using libraries of approved drugs and bioactive compounds (AID 1345084). Further: on the % scale 0 is the no-effect control and ±100 the full control effect; nearly all actives have a fitted effect of over 55% in size. The following applies: Gynecologic cancer cell panel viability, ATPlite luminescence, 48 h; series mostly up to 57.5 µM; activity change, negative = cytotoxicity: at the top concentration. The procedure, abridged:
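Cytotoxicity screen measuring ATP content by luciferase luminescence. Each compound is applied at five concentrations for 48 h at 37 C with 5% CO2.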
Take `COC1CC(O[C@H]2CC[C@@]3(C)C(=CC[C@]4(O)C3[C@H](O)[C@@H](O)[C@]3(C)[C@@H]([C@H](C)O)CC[C@@]34O)C2)OC(C)C1OC1CC(OC)C(OC2CC(OC)C(OC3OC(C)C(OC4OC(CO)C(O)C(O)C4O)C(OC)C3O)C(C)O2)C(C)O1` (stereo not given in full): the activity change, negative = cytotoxicity was 15.5% [at 11.6 µM].

For the compound `C=C1CCC2[C@](C)(CO)CCC[C@@]2(C)[C@@H]1CCC1=CCOC1=O` (stereo not given in full), the “activity change, negative = cytotoxicity” value was 1.38% [at 38.5 µM]. The same measure, in the same setting: to `C=C1CCC[C@]2(C)CC[C@@](O)(C(=C)C(=O)O)C[C@@H]12` belongs 1.11%; to `CC1CC(=O)[C@]2(O)C(C(=O)OCCc3ccc(O)cc3)=CO[C@@H](O[C@@H]3O[C@H](CO)[C@@H](O)[C@H](O)[C@H]3O)[C@H]12` (stereo not given in full), 1.24% [at 25.3 µM]; to `COC(=O)C1=COC(O[C@@H]2O[C@H](CO)[C@@H](O)[C@H](O)[C@H]2O)[C@@H]2[C@@](C)(O)[C@@H](OC(=O)/C=C/c3ccccc3)C[C@]12O` (stereo not given in full), -3.75% [at 25.3 µM]. The same measure, in the same setting: next, `CCC[C@H](N[C@@H](C)C(=O)N1[C@H](C(=O)O)C[C@@H]2CCCC[C@@H]21)C(=O)O`: -8.31%. For the compound `CC1OC(OC2C(OC(=O)[C@]34CCC(C)(C)C[C@H]3C3=CCC5[C@@]6(C)CC[C@H](OC7OC(C(=O)O)C(O)C(O)C7O)C(C)(C)C6CC[C@@]5(C)[C@]3(C)CC4O)OC(CO)C2O)C(O)C(O)C1OC1OCC(O)C(O)C1O` (stereo not given in full), the activity change, negative = cytotoxicity is 6.97% [at 11.6 µM]. Still for that read-out and setting: to `CCOC(=O)CNC(=O)[C@@H]1CCCN1C(=O)Cc1ccccc1` (PhAc-Pro-Gly-OEt) belongs -0.536%.

On to `C/C(=C\CC[C@H](CO)[C@@H]1CC[C@]2(C)C3=C(CC[C@@]12C)[C@@]1(C)CCC(=O)C(C)(C)C1CC3)C(=O)O` (stereo not given in full), for which the “activity change, negative = cytotoxicity” value was -10.1% [at 25.3 µM]. `C=C1CCC2C(C)(C)CCC[C@]2(C)[C@H]1CC/C(C)=C/C(=O)O` (stereo not given in full): the “activity change, negative = cytotoxicity” value is -0.441%.

Consider `COCC1OC(OC(C)(C)C2CCC3(C)C=C(C4CCC5C4(C)CC(O)C4OC(C(C)(C)O)CCC45C)CCC3O2)C(NC(C)=O)C(O)C1O` (stereo not given), for which the “activity change, negative = cytotoxicity” value was 3.57% [at 25.3 µM].

For the compound `C=C1CCC2[C@](C)(CCC[C@]2(C)C(=O)O)[C@H]1CC/C(C)=C/C(=O)OC` (stereo not given in full), the “activity change, negative = cytotoxicity” value was 9.1% [at 38.5 µM]. Still for that read-out and setting: next, `COC(=O)c1c(CC=C(C)C)c(OC2OC(CO)C(O)C(O)C2O)c2ccccc2c1OC1OC(CO)C(O)C(O)C1O` (stereo not given): 1.05% [at 25.3 µM].

(Values after PubChem BioAssay (NCATS).)
